Results published in PubChem BioAssay (EPA / NIEHS).
Activity calls are given as the source filed them. Rule for the calls: active = hit-call score of the fitted dose curve at least 0.9, where 1 is the maximum; inactive = score below 0.9.

system: not listed separately; test: ATG_Oct_MLP_CIS: Attagene CIS-FACTORIAL HepG2 Assay for human Octamer-Binding Transcription Factor (Oct) (AID 2282993); conditions: HepG2 Attagene cis-factorial Oct reporter, mRNA; actives raise or lower the signal
How it was run: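 Multiplexed cis-reporter assay in human liver HepG2 cells, 24 h incubation. Reporter RNA amplified and labelled, then resolved by capillary electrophoresis; DMSO serves as negative control and baseline.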

outcome, inactive:
O=C1CCCC(=O)O1
O=CC1CC1
Cc1ccc(N/N=c2\c(=O)cc/c(=N/Nc3ccc(S(=O)(=O)O)cc3)c2=O)c(C)c1
O=C1C(N(CO)C(=O)NCO)N(CO)C(=O)N1CO (stereo not drawn)
CC(C)(Oc1ccc(C2CC2(Cl)Cl)cc1)C(=O)O (stereo not drawn)
CCCCCCCC[N+](C)(CCCCCCCC)CCCCCCCC
O=C(O)C(c1ccc(Cl)cc1)c1ccc(Cl)cc1
CCCNC(=O)NS(=O)(=O)c1ccc(Cl)cc1
O=S1(=O)OC(c2ccc(O)cc2)(c2ccc(O)cc2)c2ccccc21
CCOC(=O)CC(C(C)=O)C(C)=O
S=C(NC1CCCCC1)NC1CCCCC1
O=c1c2ccccc2nnn1CCl
CCOCC(=O)O
CC(C)=CCC[C@H](C)CCO
C=CC(=O)NC(C)(C)CS(=O)(=O)O
CCCOCCOCCOCCO
C1CN(SSN2CCOCC2)CCO1
C=C[Si](OC(C)=O)(OC(C)=O)OC(C)=O
CC(=O)OC(C)C
CC1(C)S[C@@H]2[C@H](NC(=O)COc3ccccc3)C(=O)N2[C@H]1C(=O)O
CC/C=C\CCOC(=O)CCCCC
COC=O
CCCc1ccc(OC)cc1
CCCCCCCC(C)=O
CCOc1ccc(N)c([N+](=O)[O-])c1
COC(=O)/C=C/C(C)=C\C=C\C(C)=C\C=C\C=C(C)\C=C\C=C(C)\C=C\C(=O)O
CN1C(=O)N(C)C(O)C1O (stereo not drawn)
CCN(CC#N)c1cccc(C)c1
OCCc1ccncc1
Cc1cc(C)c(C)c(C)c1
COc1cc(C)ccc1C(C)C
C=CC=CC=CCCCCC
O=C(O)c1cc2ccccc2nc1C(=O)O
[Cl][In]([Cl])[Cl]

molecular target: Cellular tumor antigen p53 (Homo sapiens) (UniProt P04637); test: ATG_p53_CIS: Attagene CIS-FACTORIAL HepG2 Assay for human p53 Transcription Factor (AID 2282994); conditions: HepG2 p53 cis-element reporter, Attagene mRNA; actives raise or lower the signal
How it was run: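 In HepG2 cells, reporter transcription units under cis-regulatory promoters were transiently introduced. Following 24 h treatment, RNA was processed to labelled, digested cDNA fragments read by capillary electrophoresis; fitting was bidirectional versus DMSO.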

Sequence of Cellular tumor antigen p53 (Homo sapiens) (P04637 whole entry, looked up, the tested form may be a part): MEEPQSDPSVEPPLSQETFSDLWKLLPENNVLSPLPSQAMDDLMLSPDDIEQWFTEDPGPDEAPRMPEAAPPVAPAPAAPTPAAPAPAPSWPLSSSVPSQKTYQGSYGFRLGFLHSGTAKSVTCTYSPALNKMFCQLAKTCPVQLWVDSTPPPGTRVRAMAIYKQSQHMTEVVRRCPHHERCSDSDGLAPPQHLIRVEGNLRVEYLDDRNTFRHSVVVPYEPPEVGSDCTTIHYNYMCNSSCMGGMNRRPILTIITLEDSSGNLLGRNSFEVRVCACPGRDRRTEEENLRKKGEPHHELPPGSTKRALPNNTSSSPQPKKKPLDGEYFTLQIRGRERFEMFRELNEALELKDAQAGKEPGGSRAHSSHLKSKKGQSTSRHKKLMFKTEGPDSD

outcome, inactive:
O=C1CCCC(=O)O1
O=CC1CC1
O=C1C(N(CO)C(=O)NCO)N(CO)C(=O)N1CO (stereo not drawn)
CC(C)(Oc1ccc(C2CC2(Cl)Cl)cc1)C(=O)O (stereo not drawn)
CCCNC(=O)NS(=O)(=O)c1ccc(Cl)cc1
CCOC(=O)CC(C(C)=O)C(C)=O
O=c1c2ccccc2nnn1CCl
CO[Si](OC)(OC)c1ccccc1
CCOCC(=O)O
CC(C)=CCC[C@H](C)CCO
CCCOCCOCCOCCO
C1CN(SSN2CCOCC2)CCO1
CC(=O)OC(C)C
CC1(C)S[C@@H]2[C@H](NC(=O)COc3ccccc3)C(=O)N2[C@H]1C(=O)O
O=S(=O)(O)CC(O)CCl (stereo not drawn)
NNC(=O)c1cccc(C(=O)NN)c1
CCCCCCCC(C)=O
CCC(C)C=O (stereo not drawn)
CN1C(=O)N(C)C(O)C1O (stereo not drawn)
CCN(CC#N)c1cccc(C)c1
Cc1cc(C)c(C)c(C)c1
N#CCc1ccc(Cl)cc1Cl
C=CC=CC=CCCCCC
O=C(O)c1cc2ccccc2nc1C(=O)O

read-out: not listed separately; test: BSK_3C_TissueFactor: BioMAP Diversity Plus: 3C Assay for Tissue Factor Biomarker Activity (AID 2282997); conditions: BioMAP 3C HUVEC, tissue factor biomarker readout; actives raise or lower the signal
How it was run: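 Cells used were primary human umbilical vein endothelial cells. They were dosed with chemical, and after 24 h Tissue Factor was quantified by ELISA. Curves were fitted bidirectionally with DMSO as baseline.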

outcome, inactive:
S=C(NC1CCCCC1)NC1CCCCC1
CO[Si](OC)(OC)c1ccccc1
C=C[Si](OC(C)=O)(OC(C)=O)OC(C)=O
CN1C(=O)N(C)C(O)C1O (stereo not drawn)
C=CC=CC=CCCCCC

read-out: not listed separately; test: BSK_3C_uPAR: BioMAP Diversity Plus: 3C Assay for Urokinase-type plasminogen activator receptor (uPAR) Biomarker Activity (AID 2282998); conditions: BioMAP 3C HUVEC, uPAR biomarker ELISA; actives raise or lower the signal
How it was run: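 Dose primary human umbilical vein endothelial cells, incubate 24 h, measure cell-surface uPAR by ELISA, then fit the signal in both directions against the DMSO negative control.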

outcome, inactive:
S=C(NC1CCCCC1)NC1CCCCC1
CO[Si](OC)(OC)c1ccccc1
C=C[Si](OC(C)=O)(OC(C)=O)OC(C)=O
CN1C(=O)N(C)C(O)C1O (stereo not drawn)
C=CC=CC=CCCCCC

read-out: not listed separately; test: BSK_3C_VCAM1: BioMAP Diversity Plus: 3C Assay for Vascular cell adhesion molecule 1 (VCAM1) Biomarker Activity (AID 2282999); conditions: BioMAP 3C HUVEC, VCAM1 ELISA, cytokine-stimulated; actives raise or lower the signal
How it was run: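 HUVEC primary cells, 24 h compound exposure; VCAM-1 by ELISA; gain/loss of signal fitted bidirectionally vs DMSO baseline.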

outcome, inactive:
S=C(NC1CCCCC1)NC1CCCCC1
CO[Si](OC)(OC)c1ccccc1
C=C[Si](OC(C)=O)(OC(C)=O)OC(C)=O
CN1C(=O)N(C)C(O)C1O (stereo not drawn)
C=CC=CC=CCCCCC

read-out: not listed separately; test: BSK_4H_Eotaxin3: BioMAP Diversity Plus: 4H Assay for Eotaxin 3 Biomarker Activity (AID 2283000); conditions: primary human endothelial cells (HUVEC); actives raise or lower the signal;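 note: CCL26 protein level quantified by ELISA in parallel with SRB cytotoxicity check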
How it was run: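 Endothelial primary cells (human umbilical vein) exposed to compound for 24 h. ELISA detection of Eotaxin-3.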

outcome, inactive:
S=C(NC1CCCCC1)NC1CCCCC1
CO[Si](OC)(OC)c1ccccc1
C=C[Si](OC(C)=O)(OC(C)=O)OC(C)=O
CN1C(=O)N(C)C(O)C1O (stereo not drawn)
C=CC=CC=CCCCCC
